“And” between values parts separate entries of the source, which are not always exact repeats. Identical values can stand only once.
How the values were obtained:
Conditions in all cases: Compound concentration 20.0 uM, Protein concentration 2.0 uM, Result type QC Liability
[1] = biological target: Tyrosine-protein kinase ABL1 (Homo sapiens) (UniProt P00519)
[2] = biological target: Cyclin-dependent kinase 2 (Homo sapiens) (UniProt P24941)
[3] = biological target: Casein kinase I isoform delta (Homo sapiens) (UniProt P48730)
[4] = biological target: Glycogen synthase kinase-3 beta (Homo sapiens) (UniProt P49841)
[5] = biological target: Mitogen-activated protein kinase 1 (Homo sapiens) (UniProt P28482)
[6] = biological target: T1, Aurora kinase A (Homo sapiens) (UniProt O14965)
T1 sequence (whole entry): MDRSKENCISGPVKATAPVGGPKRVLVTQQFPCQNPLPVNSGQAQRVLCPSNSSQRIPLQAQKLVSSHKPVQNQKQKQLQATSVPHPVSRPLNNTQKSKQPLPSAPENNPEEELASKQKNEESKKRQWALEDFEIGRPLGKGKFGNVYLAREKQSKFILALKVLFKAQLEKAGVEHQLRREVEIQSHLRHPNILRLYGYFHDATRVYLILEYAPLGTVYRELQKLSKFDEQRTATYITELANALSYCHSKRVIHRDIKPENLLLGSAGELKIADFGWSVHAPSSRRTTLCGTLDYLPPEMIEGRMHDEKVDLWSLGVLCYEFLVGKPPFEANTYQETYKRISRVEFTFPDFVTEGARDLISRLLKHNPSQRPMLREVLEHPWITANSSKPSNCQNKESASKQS

Sequence of Tyrosine-protein kinase ABL1 (Homo sapiens) (P00519 whole entry): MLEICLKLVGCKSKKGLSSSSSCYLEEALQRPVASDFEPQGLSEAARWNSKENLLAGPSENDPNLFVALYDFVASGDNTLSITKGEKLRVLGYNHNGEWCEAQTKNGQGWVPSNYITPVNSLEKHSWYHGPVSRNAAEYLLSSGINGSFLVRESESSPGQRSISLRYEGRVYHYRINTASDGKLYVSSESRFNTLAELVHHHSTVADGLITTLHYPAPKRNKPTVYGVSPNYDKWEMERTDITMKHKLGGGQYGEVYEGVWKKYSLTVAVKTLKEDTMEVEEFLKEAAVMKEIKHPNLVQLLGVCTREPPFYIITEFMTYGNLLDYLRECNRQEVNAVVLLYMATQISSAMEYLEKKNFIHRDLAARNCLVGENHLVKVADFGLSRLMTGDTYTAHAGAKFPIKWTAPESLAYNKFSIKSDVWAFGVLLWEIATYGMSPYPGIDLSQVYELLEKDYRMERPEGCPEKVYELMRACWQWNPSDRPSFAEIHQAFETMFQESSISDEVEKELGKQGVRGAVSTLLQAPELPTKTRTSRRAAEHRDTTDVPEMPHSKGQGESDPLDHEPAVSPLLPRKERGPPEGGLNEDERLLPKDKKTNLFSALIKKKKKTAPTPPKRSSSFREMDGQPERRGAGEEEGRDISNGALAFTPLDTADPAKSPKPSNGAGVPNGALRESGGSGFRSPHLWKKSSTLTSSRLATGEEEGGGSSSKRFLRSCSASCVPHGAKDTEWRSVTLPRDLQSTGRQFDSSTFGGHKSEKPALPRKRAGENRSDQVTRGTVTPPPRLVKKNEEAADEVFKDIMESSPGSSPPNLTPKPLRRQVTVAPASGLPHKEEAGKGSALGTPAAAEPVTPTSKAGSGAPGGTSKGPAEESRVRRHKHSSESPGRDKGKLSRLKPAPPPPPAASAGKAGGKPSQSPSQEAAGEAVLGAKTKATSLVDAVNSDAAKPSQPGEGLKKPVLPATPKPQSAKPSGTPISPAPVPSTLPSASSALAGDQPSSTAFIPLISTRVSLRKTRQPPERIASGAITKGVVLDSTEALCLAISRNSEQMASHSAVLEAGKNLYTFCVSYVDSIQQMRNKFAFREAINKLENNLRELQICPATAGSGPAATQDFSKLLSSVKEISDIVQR
Sequence of Mitogen-activated protein kinase 1 (Homo sapiens) (P28482 whole entry): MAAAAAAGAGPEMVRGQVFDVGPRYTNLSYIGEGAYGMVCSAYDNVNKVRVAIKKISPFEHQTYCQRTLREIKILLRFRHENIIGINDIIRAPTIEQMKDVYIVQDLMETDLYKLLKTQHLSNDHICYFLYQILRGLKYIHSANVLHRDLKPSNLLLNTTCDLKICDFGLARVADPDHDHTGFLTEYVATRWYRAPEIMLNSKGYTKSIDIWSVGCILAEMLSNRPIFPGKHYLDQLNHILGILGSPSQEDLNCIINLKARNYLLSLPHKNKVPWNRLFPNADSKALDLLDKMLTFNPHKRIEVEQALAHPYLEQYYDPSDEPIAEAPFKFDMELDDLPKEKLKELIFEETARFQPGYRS
Sequence of Glycogen synthase kinase-3 beta (Homo sapiens) (P49841 whole entry, looked up): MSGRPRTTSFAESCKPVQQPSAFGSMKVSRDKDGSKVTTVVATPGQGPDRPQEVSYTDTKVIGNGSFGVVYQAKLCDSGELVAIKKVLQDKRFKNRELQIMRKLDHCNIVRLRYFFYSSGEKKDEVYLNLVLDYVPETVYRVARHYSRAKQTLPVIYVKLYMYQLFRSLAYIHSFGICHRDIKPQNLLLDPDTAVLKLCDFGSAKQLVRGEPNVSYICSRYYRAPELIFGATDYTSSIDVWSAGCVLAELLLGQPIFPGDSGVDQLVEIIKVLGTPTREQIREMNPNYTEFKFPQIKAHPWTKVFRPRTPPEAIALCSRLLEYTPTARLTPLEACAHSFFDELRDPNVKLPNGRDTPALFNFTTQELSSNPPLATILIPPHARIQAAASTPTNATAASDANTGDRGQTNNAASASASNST
Sequence of Casein kinase I isoform delta (Homo sapiens) (P48730 whole entry, looked up, canonical isoform): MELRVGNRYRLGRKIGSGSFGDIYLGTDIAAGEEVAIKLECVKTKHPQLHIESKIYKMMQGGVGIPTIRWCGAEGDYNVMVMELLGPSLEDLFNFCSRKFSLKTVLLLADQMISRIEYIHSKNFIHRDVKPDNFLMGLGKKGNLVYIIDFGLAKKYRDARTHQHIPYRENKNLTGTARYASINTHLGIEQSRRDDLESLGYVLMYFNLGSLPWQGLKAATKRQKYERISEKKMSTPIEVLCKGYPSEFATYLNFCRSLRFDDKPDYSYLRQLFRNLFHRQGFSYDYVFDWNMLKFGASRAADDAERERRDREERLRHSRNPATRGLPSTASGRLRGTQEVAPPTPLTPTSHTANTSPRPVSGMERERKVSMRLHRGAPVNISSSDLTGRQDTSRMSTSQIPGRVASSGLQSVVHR

| SMILES | ΔTm [1] | ΔTm [2] | ΔTm [3] | ΔTm [4] | ΔTm [5] | ΔTm [6] |
| --- | --- | --- | --- | --- | --- | --- |
| CN(C)C(=O)Cn1cc(-c2nc(C3(c4ccc(-c5cnc(N)nc5)cc4)CC3)no2)cn1 | 0.7 °C | 0.53 °C | 0.13 °C | -0.37 °C | 0.16 °C | 1.51 °C |
| CN[C@@H](C)C(=O)N[C@H](C(=O)N1CCC[C@H]1C(=O)Nc1sc(-c2ncco2)nc1-c1ccccc1)C1CCCCC1 | 0.05 °C | -0.21 °C | -0.13 °C | -0.9 °C | 0.08 °C | -0.03 °C |
| COc1cc(-c2nn([C@H]3CC[C@H](N4CCN(C(C)=O)CC4)CC3)c3ncnc(N)c23)ccc1NC(=O)c1cc2ccccc2n1C | 14.2 °C | 1.13 °C | 21 °C | 0 °C | 3.54 °C | 8.28 °C |
| CN1C(=O)c2ccccc2N(C)c2nc(Nc3cnn(C4CCNCC4)c3)ncc21 | 9.76 °C | 1.04 °C | 0.9 °C | 0.14 °C | 0.53 °C | 16.4 °C |
| Fc1ccc(Cl)cc1-c1nc(Nc2ccncc2)c2nccnc2n1 | 0.4 °C | 1.19 °C | 2.24 °C | 0.58 °C | 0.56 °C | -0.16 °C |
| Cc1nc(Nc2cnn(C3CCNCC3)c2)nc2c1N(C)C(=O)c1cc3ccccc3cc1N2C | 2.1 °C | -1.03 °C | 0.48 °C | -0.49 °C | 0.6 °C | 1.73 °C |
| CC(C)(O)[C@H]1CC[C@H](Nc2ccc3ncc(-c4cccc(C(F)(F)F)c4)n3n2)CC1 | 0.38 °C | 1.53 °C | 3.57 °C | 2.41 °C | 0.62 °C | 0.74 °C |
| Fc1ccc(-c2nc(-c3ccc4ccccc4c3F)[nH]c2-c2ccncc2)cc1 | 4.64 °C | -0.5 °C | 4.6 °C | 8.59 °C | 0.03 °C | 0.26 °C |
| Cc1c(N2CCCC2)nc2ccc(Br)cc2c1C(=O)NC[C@H](CCC(=O)O)c1ccccc1Cl | -0.28 °C and -0.08 °C | -0.21 °C and 0.71 °C | -0.02 °C and 0.51 °C | -0.57 °C and -1.1 °C | -0.65 °C and 0.37 °C | -0.24 °C and -0.2 °C |
| Cc1cccc(CC(=O)N2CCc3c2ccc(-c2cn(C)c4ncnc(N)c24)c3F)n1 | 2.48 °C | 0.14 °C | 0.49 °C | -0.92 °C | 0.15 °C | 0.37 °C |
| CC(=O)Nc1c(F)cc(C(=O)N[C@H]2CC[C@H](O)CC2)cc1O[C@@H](C)c1ccccc1 | 0.21 °C | 0.97 °C | -0.03 °C | -0.82 °C | 0.43 °C | -0.15 °C |
| Cc1nc2ccc(Oc3ccc(F)cc3)cc2c(=O)n1C[C@H]1CCCN(C(C)C)C1 | 0.92 °C | 0.32 °C | 0.35 °C | -0.38 °C | 0.41 °C | 0.12 °C |
| Cc1c(NC(=O)c2ccc(C(C)(C)C)cc2)cccc1-c1cn(C)c(=O)c(Nc2ccc(C(=O)N3CCOCC3)cc2)n1 | 0.18 °C | -0.38 °C | 0.35 °C | -2.28 °C | -1.15 °C | 1.86 °C |
| CNc1nc(-c2ccc3c(N)n[nH]c3c2)cc(N2C[C@@H](C(=O)NC3CCCCC3)CC[C@H]2C)n1 | 0.49 °C | -0.54 °C | 0.18 °C | 0.25 °C | 0.38 °C | 2.89 °C |
| COC(=O)c1ccc2c(c1)NC(=O)/C2=C(\Nc1ccc(-c2nccn2C)cc1)c1ccccc1 | 3.43 °C | 0.27 °C | -0.5 °C | 1.96 °C | -6.31 °C | -1.46 °C |
| COc1ccc2c(O[C@@H]3C[C@H]4C(=O)N[C@]5(C(=O)O)CC5/C=C\CCCCC[C@H](NC(=O)OC5CCCC5)C(=O)N4C3)cc(-c3csc(NC(=O)C(C)C)n3)nc2c1C (stereo partly drawn) | 0.27 °C [middle of 4 runs] | 0.77 °C [middle of 4 runs] | 0.4 °C [middle of 4 runs] | -0.22 °C [middle of 4 runs] | 0.48 °C [middle of 4 runs] | 0.2 °C [middle of 4 runs] |
| CN(C)C/C=C/C(=O)Nc1ccc(C(=O)Nc2cccc(Nc3ncc(Cl)c(-c4c[nH]c5ccccc45)n3)c2)cc1 | 6.42 °C | 7.89 °C | -0.47 °C | 12.9 °C | -1.25 °C | 10.2 °C |
| O=C(O)c1cc(F)c2nc(N3[C@@H]4CC[C@H]3C[C@@H](OCc3c(-c5ccccc5OC(F)(F)F)noc3C3CC3)C4)sc2c1 | 0.23 °C | 0.38 °C | 0.11 °C | -5.45 °C | -0.82 °C | -8.04 °C |
